# About 83,000 compounds went through this panel and 20% of them were active in at least one assay; those are over-represented in the sample as a whole.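 96-well plates, one dose, 48 hours. Percent growth reported; active if below 10.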 A number with no mark means an inactive call. Activity calls are given as the source filed them.
# Experiments:
# Assay in all cases: NCI-60 one-dose screen, 48 h (100 = growth as untreated, 0 = no growth, -100 = all killed)
# Conditions in all cases: 10 µM unless noted
# T-47D breast = system: T-47D breast
# BT-549 breast = system: BT-549 breast
# MDA-MB-435 melanoma = system: MDA-MB-435 melanoma
# SW-620 colon = system: SW-620 colon
# MCF7 breast = system: MCF7 breast
# HCT-116 colon = system: HCT-116 colon
# HCC-2998 colon = system: HCC-2998 colon
# KM12 colon = system: KM12 colon
Structure (SMILES),growth (T-47D breast),growth (BT-549 breast),growth (MDA-MB-435 melanoma),growth (SW-620 colon),growth (MCF7 breast),growth (HCT-116 colon),growth (HCC-2998 colon),growth (KM12 colon)
C[C@]12CC[C@@H]3c4ccc(O)cc4CC[C@H]3[C@@H]1C[C@H](O)[C@@H]2O,128%,95.2%,92.5%,90.1%,108%,92.8%,107%,-72.2% (active)
Nc1nc2c(c(=O)[nH]1)C(c1ccc3c(c1)OCO3)C=C(C(=O)O)N2 (centres undefined),106%,91.9%,97.7%,106%,92.7%,99.4%,104%,110%
COc1cc(-c2nc(-c3ccccc3)c(-c3ccccc3)[nH]2)cc(OC)c1O,6.06% (active),11.5%,-23.2% (active),-37.2% (active),-85.8% (active),-2.7% (active),-55.2% (active),-52.9% (active)
O=C1Nc2ccccc2/C1=C/c1cn(CCCn2c3ccccc3c(=O)c3ccccc32)c2ccccc12,74.1%,84.6%,94.6%,98.4%,47.3%,87%,96.3%,88.3%
C/C(=C(/c1ccccc1)c1ccc(N2C(=O)c3cccc4c(NCc5ccccc5)ccc(c34)C2=O)cc1)c1ccccc1,76%,100%,102%,95.2%,89.9%,87.1%,109%,91.5%
CC1(C)C(=O)/C(=C\c2ccco2)C[C@]2(C)[C@H]3CC[C@@H]4[C@@H](C(=O)/C=C/c5ccco5)CC[C@@]4(C)[C@]3(C)CC[C@@H]12,35%,95.7%,4.33% (active),71.1%,62%,61.8%,108%,101%
C#CCC(C)(O)/C=C/C1=C(C)CCCC1(C)C (centres undefined),83%,87.6%,103%,104%,97.6%,82.6%,106%,97.6%
C/C(=N/NC(N)=S)C(=O)O,28.6%,102%,85.8%,77.6%,26.2%,10.6%,94.3%,109%
COc1ccc(-c2nc(Nc3ccc(-c4nc5ccccc5[nH]4)cc3)nc(N3CCOCC3)n2)cc1,16.1%,5.16% (active),-38% (active),3.57% (active),-44.3% (active),4.8% (active),-19.8% (active),12.4%
COc1cccc(-c2nn(-c3ccccc3)cc2-c2ccnc(NCCNS(=O)(=O)c3cccc(F)c3)c2)c1,6.41% (active),46.9%,20%,46%,14.1%,21.4%,17.1%,19.6%
Cn1nc(-c2ccccc2)c2c(-c3ccccc3)onc2c1=O,26.8%,47.4%,-1.78% (active),28.9%,23.6%,42.5%,74.5%,33.7%
COc1ccc(-c2nc3ncccn3c2-c2nc3ccc(Br)cc3[nH]2)cc1,77.8%,90.4%,68.1%,93.9%,96.7%,83%,97%,84.5%
O=C1/C(=C\c2ccco2)SC(=S)N1CCc1ccc(O)cc1,67.6%,87.2%,93.7%,109%,114%,96.1%,116%,85.5%
Cn1cc(-c2nc(-c3c[nH]c4ncccc34)cs2)c2cc(Cl)ccc21,38.9%,70.6%,51.9%,73.3%,17%,32.2%,80.6%,9.88% (active)
O=C1CNCCN1,110%,100%,107%,104%,89.3%,101%,111%,110%
Cn1cc(-c2csc(-c3cn(CCN)c4ccc(Br)cc34)n2)c2cccnc21,45.5%,93.2%,91.1%,21.1%,20.9%,58.7%,97.9%,71.8%
Cc1csc(-c2ccc3c(c2)COC3(CCCN(C)C)c2ccc(F)cc2)c1 (centres undefined),-37.5% (active),76.6%,-30.3% (active),22.7%,17.1%,-26.7% (active),-50.7% (active),14.4%
Cc1cc(N(CCCNc2ccnc3cc(Cl)ccc23)Cc2ccco2)nc(Cl)n1,21.8%,35.2%,72.2%,66.2%,42.4%,28.2%,75.2%,65.7%
CC(=O)c1c(C)[nH]c(-c2nc3ccc(N4CCN(C)CC4)cc3[nH]2)c1-c1ccc(OCC2CCOCC2)cc1,29.1%,57.1%,23.5%,50.6%,6.13% (active),19.8%,31.7%,34.2%
COc1ccc(NC(=O)c2ccoc2COc2ccccc2)cc1,95.1%,92%,73.6%,97.9%,88.6%,87.4%,93%,93.9%
Oc1ccc(Nc2ccccc2)cc1,91.7%,74%,75.8%,88.7%,89.2%,99.2%,107%,79.1%
CCCCCCCCNc1cccc2c1C(=O)c1ccccc1C2=O,94.5%,101%,105%,93.5%,102%,103%,107%,103%
C(=C\c1c[nH]c2ccccc12)/c1ccc2ccccc2n1,68.4%,68.8%,93%,107%,63.7%,65.9%,97.8%,52.4%
C=C1C(=O)O[C@H]2[C@H]1CC/C(COC(=O)N[C@H](Cc1c[nH]c3ccccc13)C(=O)OC)=C\CC[C@@]1(C)O[C@@H]21,-45.3% (active),26.4%,54.8%,-1.92% (active),14.7%,-58.2% (active),101%,92.6%
COc1ccc(OCC(CO)N2CCN(c3ccccc3)CC2)cc1 (centres undefined),101%,97.5%,108%,110%,83.4%,95.7%,99.7%,105%
O=c1c(CNc2ccc(S(=O)(=O)Nc3nccs3)cc2)coc2ccccc12,94.3%,99.5%,112%,101%,110%,100%,105%,111%
C/C(=N\Nc1ccc2ccccc2n1)c1ccccn1,19.8%,20.3%,3.21% (active),10.3%,8.28% (active),-12% (active),18.1%,6.76% (active)
CN1CCN(CC#CCn2c3c(c4ccccc42)C[C@]2(C)[C@H]4CC[C@@H]5[C@H]6[C@H]7OC(=O)[C@@]6(CCC7(C)C)CC[C@@]5(C)[C@]4(C)CC[C@H]2C3(C)C)CC1,104%,89.5%,97.8%,91.2%,67.7%,35.1%,106%,93.7%
